The list is not random: actives were taken first. Their share in the collection is about 6.7%.
C diff HTS: C. difficile growth inhibitors, primary screen, HTS | Clostridium difficile clinical isolate growth, OD600, 24 h; hits give low values | growth activity, negative = inhibition, % at 16 µg/mL (by protocol) | 0.25% of 86,000 active | AID 1259249, 2017;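 active = mean growth activity at or below -80% and every replicate also at or below -80%; inconclusive = mean at or below -80% but some replicate above -80%; inactive = mean growth activity above -80%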
T cruzi growth-1: T. cruzi intracellular proliferation inhibitors, primary screen, cell-based, beta-gal Tulahuen parasites, NIH3T3 host, luminescence; T. cruzi beta-gal in NIH3T3, GalScreen luminescence, 90 h; inhibition, % at 8.34 µM; 5.9% of 77,000 active;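 active = mean inhibition above about 93%, with at least 55% of replicates each passing it, limit read from the data, passing the limit was not always enough; inconclusive = only one of those two conditions holds; inactive = neither condition holds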
Pf Dd2 growth: P. falciparum Dd2 growth inhibitors, primary screen, SYBR Green fluorescence, single dose replicates; 72 h; hits give low values; activity change, % at 10 µM; 2.3% of 94,000 active; AID 1159554, 2015; in the data active = activity change below about -80%; inconclusive = no clear call, values can overlap the other calls
T cruzi growth-2: T. cruzi intracellular proliferation inhibitors, confirmation, cell-based, NIH3T3 host, beta-gal parasite, luminescence, cherry-pick. AID 651739, 2012. inhibition, % at 8.35 µM. T. cruzi beta-gal in NIH3T3, GalScreen luminescence, 90 h. 72% of 5,600 active. shares compounds with T cruzi growth-1;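 active = mean replicate inhibition above about 95% and at least 55% of replicates individually reaching it, limit read from the data; inconclusive = only one of the two criteria is met; inactive = neither criterion is met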
T cruzi growth-3: inhibitors of intracellular T. cruzi replication, confirmation, NIH3T3 host cells, beta-gal parasites, cherry-pick, set 2. AID 651740, 2012. shares compounds with T cruzi growth-1. inhibition, % at 2.09 µM. 21% of 5,600 active. T. cruzi beta-gal in NIH3T3, GalScreen luminescence, 90 h;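 active = mean inhibition above about 95%, with at least 55% of replicates also reaching it, limit read from the data; inconclusive = meets just one of the two conditions; inactive = meets neither condition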
NIH3T3 tox: cytotoxicity in mouse NIH/3T3 fibroblasts, confirmation, cytotoxicity control for T. cruzi proliferation inhibitor project, cell-based, cherry-pick, single point; shares compounds with T cruzi growth-1; NIH/3T3 viability, CellTiter-Glo ATP luminescence, 90 h; cytotoxicity (signal decrease), % at 8.35 µM; 14% of 5,600 active; AID 651742, 2012;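 active = mean signal decrease across replicates above about 35% based on untreated-well scatter, with enough replicates individually passing, limit read from the data; inconclusive = no rule stated though some were filed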
NIH3T3 tox 2: NIH/3T3 fibroblast cytotoxicity, confirmation, cytotoxicity control, cell-based, cherry-pick, single point, set 2; shares compounds with T cruzi growth-1; NIH/3T3 viability, CellTiter-Glo ATP luminescence, 90 h; inhibition, % at 24.9 µM; 56% of 5,600 active;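 active = mean loss of cell viability signal at or above a set limit, and enough replicates individually reaching it; inconclusive = meets only the mean limit or only the replicate share; inactive = meets neither condition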
Of the large screens only hits and unclear results are named; the others gave an inactive call (follow-up assays come after a bar, where shown).

OC[C@H]1[C@H](c2ccc(C#CC3CC3)cc2)[C@@H]2CN(CCC(F)(F)F)CCCCN12	none
CCc1cnc(N2[C@H](C#N)[C@H](c3ccc(C#Cc4ccccc4F)cc3)[C@@H]2CO)s1	T cruzi growth-1 97 | T cruzi growth-2 101 | T cruzi growth-3 112 | NIH3T3 tox inactive | NIH3T3 tox 2 inactive
Cc1ccc(CN2CC(=O)N3[C@H](CO)[C@H](c4ccc(Br)cc4)[C@@H]3C2)cc1	none (no result: T cruzi growth-1)
O=C(Cc1ccccc1)N1CC[C@@H]2[C@@H](CO)Nc3ccc(-c4ccccc4F)cc3[C@@H]21	none
CC(C)C#Cc1cnc2c(c1)C(=O)N([C@@H](C)CO)C[C@@H](C)[C@H](CN(C)Cc1cncnc1)O2	none
CC(C)NC(=O)N(C)C[C@H]1Oc2cc(C#Cc3ccccn3)ccc2S(=O)(=O)N([C@H](C)CO)C[C@H]1C	T cruzi growth-1 111 | T cruzi growth-2 99 | T cruzi growth-3 inactive | NIH3T3 tox inactive | NIH3T3 tox 2 40
N#C[C@H]1[C@@H](c2ccc(-c3ccncc3)cc2)[C@@H](CO)N1C(=O)Cc1ccccc1	T cruzi growth-1 inconclusive | T cruzi growth-2 104 | T cruzi growth-3 inactive | NIH3T3 tox inactive | NIH3T3 tox 2 44
CCCC#Cc1ccc([C@H]2[C@@H](CO)N(C(=O)NC(C)C)[C@@H]2CNC(C)=O)cc1	none (no result: T cruzi growth-1)
COc1ccc(NC(=O)N(C)C[C@H]2Oc3ccc(NS(=O)(=O)c4ccc(F)cc4)cc3CC(=O)N([C@H](C)CO)C[C@@H]2C)cc1	none
C[C@H](CO)N1C[C@H](C)[C@@H](CN(C)Cc2ccccc2)Oc2cc(-c3cncnc3)ccc2S1(=O)=O	T cruzi growth-1 113.3 | T cruzi growth-2 inactive | T cruzi growth-3 inconclusive | NIH3T3 tox 37.9 | NIH3T3 tox 2 70.1
C[C@H]1CCCCO[C@@H](CN(C)S(=O)(=O)c2ccc(Cl)cc2)[C@@H](C)CN([C@@H](C)CO)C(=O)c2cc(NS(=O)(=O)c3ccc(Cl)cc3)ccc2O1	none
C[C@@H]1CN([C@H](C)CO)C(=O)c2cc(C#Cc3ccccc3F)cnc2O[C@@H]1CN(C)C	T cruzi growth-1 98 | T cruzi growth-2 inactive | T cruzi growth-3 inactive | NIH3T3 tox inactive | NIH3T3 tox 2 inconclusive
C[C@H]1CCCCO[C@@H](CN(C)Cc2ccc3c(c2)OCO3)[C@@H](C)CN([C@@H](C)CO)C(=O)c2cc(NC(=O)Nc3ccc(C(F)(F)F)cc3)ccc2O1	T cruzi growth-1 121, Pf Dd2 growth -89 | T cruzi growth-2 inactive | T cruzi growth-3 116 | NIH3T3 tox 47 | NIH3T3 tox 2 105
C[C@@H]1CCCCO[C@H](CN(C)C(=O)Nc2ccccc2)[C@H](C)CN([C@@H](C)CO)C(=O)c2cc(NC(=O)Cc3ccccc3)ccc2O1	none (no result: C diff HTS)
CO[C@H]1CN(C)C(=O)c2ccc(NS(C)(=O)=O)cc2OC[C@@H](C)N(CCC(F)(F)F)C[C@@H]1C	none
COc1ccc2c3c(n(C)c2c1)[C@H](CO)N(C(=O)c1ccccc1)CC31CCN(C(C)=O)CC1	none (no result: T cruzi growth-1)
CO[C@H]1CN(C)C(=O)c2ccc(NC(=O)C3CC3)cc2OC[C@@H](C)N(Cc2ccccc2)C[C@@H]1C	none (no result: C diff HTS)
O=C(NCC1CC1)[C@@H]1[C@@H](CO)[C@@H]2Cn3c(ccc(-c4ccccc4F)c3=O)[C@H]1N2Cc1ccncc1	none
COc1ccc(S(=O)(=O)Nc2ccc3c(c2)C(=O)N([C@@H](C)CO)C[C@@H](C)[C@@H](CN(C)S(C)(=O)=O)OCCCC[C@@H](C)O3)cc1	none
COc1ccccc1-c1ccc2c(c1)O[C@H](CN(C)S(=O)(=O)c1ccccc1)[C@H](C)CN([C@H](C)CO)S2(=O)=O	T cruzi growth-1 95 | T cruzi growth-2 105 | T cruzi growth-3 inactive | NIH3T3 tox inactive | NIH3T3 tox 2 37
N#C[C@H]1N[C@H](CO)[C@H]1c1ccc(C#Cc2ccccc2F)cc1	none
O=C(NC1CCCC1)N[C@@H]1CC[C@H](CC(=O)N2CCOCC2)O[C@@H]1CO	none (no result: T cruzi growth-1)
COc1ccccc1-c1ccc2c(c1)O[C@@H](CN(C)S(=O)(=O)c1ccc(F)cc1)[C@@H](C)CN([C@@H](C)CO)S2(=O)=O	T cruzi growth-1 103 | T cruzi growth-2 109 | T cruzi growth-3 inactive | NIH3T3 tox 50 | NIH3T3 tox 2 45
COc1ccc2c3c([nH]c2c1)[C@@H](CO)NCC31CCN(S(=O)(=O)c2cccs2)CC1	none (no result: T cruzi growth-1)
CCCN(C)C[C@@H]1OCCCC[C@@H](C)Oc2ccc(NC(=O)C3CCCCC3)cc2C(=O)N([C@@H](C)CO)C[C@@H]1C	none
N#C[C@@H]1[C@@H](c2ccc(C#CC3CC3)cc2)[C@H](CO)N1S(=O)(=O)c1ccccc1	T cruzi growth-1 95.5 | T cruzi growth-2 inconclusive | T cruzi growth-3 102.3 | NIH3T3 tox inactive | NIH3T3 tox 2 inconclusive
COc1ccccc1-c1ccc([C@@H]2[C@H]3CN(C(=O)NC4CCCC4)CCCCN3[C@H]2CO)cc1	none
COc1ccccc1-c1ccc2c(c1)O[C@H](CN(C)S(=O)(=O)c1ccccc1)[C@H](C)CN([C@@H](C)CO)S2(=O)=O	T cruzi growth-1 inconclusive | T cruzi growth-2 103 | T cruzi growth-3 inactive | NIH3T3 tox inactive | NIH3T3 tox 2 44
COc1ccc2c3c([nH]c2c1)[C@H](CO)NCC31CCN(C(=O)C2CCOCC2)CC1	none (no result: T cruzi growth-1)
CC(C)NC(=O)N(C)C[C@@H]1Oc2cc(C#Cc3ccccn3)ccc2S(=O)(=O)N([C@@H](C)CO)C[C@@H]1C	T cruzi growth-1 inconclusive | T cruzi growth-2 inactive | T cruzi growth-3 inactive | NIH3T3 tox inactive | NIH3T3 tox 2 inactive
C[C@@H]1CCCCO[C@@H](CN(C)Cc2ccc3c(c2)OCO3)[C@H](C)CN([C@@H](C)CO)C(=O)c2cc(NC(=O)Nc3ccc(F)cc3)ccc2O1	T cruzi growth-1 109.8 | T cruzi growth-2 98.2 | T cruzi growth-3 inactive | NIH3T3 tox inactive | NIH3T3 tox 2 92.4
CO[C@@H]1CN(C)C(=O)c2ccc(NC(=O)Nc3ccccc3F)cc2OC[C@@H](C)N(C)C[C@H]1C	none (no result: T cruzi growth-1)
CCCC#Cc1ccc([C@@H]2[C@@H](CO)N3CCCCN(S(C)(=O)=O)C[C@H]23)cc1	none
COCC#Cc1ccc2c(c1)O[C@@H](CN(C)CC1CCCC1)[C@H](C)CN([C@H](C)CO)S2(=O)=O	T cruzi growth-1 110 | T cruzi growth-2 98 | T cruzi growth-3 inactive | NIH3T3 tox 44 | NIH3T3 tox 2 104

High-throughput results deposited in PubChem BioAssay by Broad Institute.
